Exocytosis inh = lytic granule exocytosis inhibition. TALL-104 LAMP-1 surface exposure, flow cytometry; cells stimulated with thapsigargin and PMA. inhibition, % at 10 µM. 360,000 tested, 0.66% active. AID 651702;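 active = inhibition above about 55%, limit read from the data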
rCAG RNA binder = binds r(CAG) RNA repeats. r(CAG) RNA repeat, TO-PRO-1 dye displacement fluorescence. inhibition, % at 3 µM. 370,000 tested, 1.3% active;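 active = inhibition above the plate cutoff, the mean of all test compounds on that plate plus 3 SD, cut at about 35% in these data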;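 also: 0% = DMSO alone and 100% = 100 µM mitoxantrone as full dye displacement; higher means more dye released from RNA so lower well fluorescence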
PG9 binder = PG9 antibody binding by small molecule; AID 624416; inhibition, % at 6.7 µM; TR-FRET gp120-PG9 antibody binding; 360,000 tested, 0.43% active; in the data active = inhibition above about 8.5%
ABCB6 inh MLPCN = inhibitors of human ABC transporter ABCB6; Q9NP58; K562-ABCB6 porphyrin accumulation, flow cytometry, 1 h; stronger effect = lower value; fluorescence ratio to DMSO, % at 10 µM; 360,000 tested, 0.19% active; AID 602162;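 active = fluorescence ratio to DMSO below 75%, the collection mean minus 3 SD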;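 also: signal is porphyrin accumulated inside mitochondria; 100% equals median channel fluorescence of DMSO control wells; lower ratio means ABCB6 inhibition with less porphyrin fluorescence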
rCAG bind conf = r(CAG) RNA repeat binding, confirmation | shares compounds with rCAG RNA binder | TO-PRO-1 dye displacement fluorescence | inhibition, % at 3 µM | 4,300 tested, 70% active | AID 652065;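 active = inhibition above a per-plate cutoff, the mean inhibition of sample wells plus 3 SD, cut at about 35% in these data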;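 also: loss of TO-PRO-1 fluorescence as compound displaces dye from 1x1 AA loop RNA; 0% = DMSO only wells and 100% = 100 µM mitoxantrone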
dCAG dye counter = disrupts DNA CAG TO-PRO-1 complex, flagging rCAG hits; AID 652068; d(CAG) DNA oligo TO-PRO-1 dye displacement, fluorescence; shares compounds with rCAG RNA binder; inhibition, % at 3 µM; 4,300 tested, 94% active;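 active = inhibition above its plate's cutoff, the mean test-well inhibition plus 3 SD, cut at about 4.8% in these data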;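 also: 0% = DNA dye mix with DMSO and 100% = 100 µM mitoxantrone; hits displace the dye from DNA and so lower well fluorescence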
An asterisk follows results filed as active; / = not tested or not shown. Compounds with a hit are over-represented: about 2.5% of the library has one in this group of screens.

SMILES	Exocytosis inh	rCAG RNA binder	PG9 binder	ABCB6 inh MLPCN	rCAG bind conf	dCAG dye counter
Cc1ccc(C(=O)Nc2nc(C)c(C(=O)N(C)C)s2)o1	1	4	-1	88	/	/
CCOC(=O)C1(C)CCCN1C(=O)c1ccc(C(=O)OC)cc1 (stereo unspecified)	5	2	-1	102	/	/
CCCc1cc(=O)[nH]c(SCC(=O)Nc2cc(S(=O)(=O)N(CC)c3ccccc3)ccc2Cl)n1	-3	60*	2	94	56*	20*
N=C1/C(=C\c2ccc(SCc3ccccc3)o2)C(=O)N=C2SC(CC(=O)N3CCOCC3)=NN12	1	71*	1	99	68*	30*
CC(C)c1ccc(NC(=O)Nc2nc(C(N)CCc3ccccc3)cs2)cc1 (stereo unspecified)	28	30	0	76	/	/
N#Cc1c(SCC(=O)Nc2cccc(C(F)(F)F)c2)sc2c(O)cc(=O)[nH]c12	45	52*	-3	97	35*	15*
N#Cc1c(-c2ccccc2)cc(-c2ccccc2)nc1SCC(=O)NCC(=O)O	-2	41*	2	103	37*	10*
O=C(O)C1=C2C(=O)Nc3cccc(c32)C2(C1)C(=O)Nc1ccccc12 (stereo unspecified)	-2	39*	-3	103	59*	22*
COc1ccc(C2C(C#N)=C(N)Oc3c2c(-c2ccccc2)nn3-c2ccccc2)c(OC)c1OC (stereo unspecified)	-5	42*	-2	92	23	10*
Cc1cc(C)c2nc(NNC(=O)c3ccc(S(=O)(=O)N4CCc5ccccc5C4)cc3)sc2c1	-2	61*	-2	96	50*	26*
CCn1cc(C(=O)NCCCN(CC(C)C)CC(C)C)c(=O)c2cc(S(=O)(=O)N3CCOCC3)ccc21	0	1	-2	99	/	/
Cc1c([N+](=O)[O-])cc(S(=O)(=O)Nc2ccc(-c3ccc(N4CCCC4)nn3)cc2)cc1[N+](=O)[O-]	0	56*	-2	104	65*	28*
Cc1nn(C)cc1S(=O)(=O)N1CCCCC1C (stereo unspecified)	-7	-2	-2	101	/	/
O=C(NN1C(=O)/C(=C/C=C/c2ccco2)SC1=S)c1ccccc1O	3	94*	-3	94	93*	77*
COc1ccc(CN2CCc3c([nH]c4ccccc34)C2)cc1Br	4	-2	0	108	/	/
Cc1ccc2nc(-c3cccc(Br)c3)c(Cc3ccccn3)n2c1	-2	3	0	104	/	/
CCOc1cc(/C=C2\SC(=S)N(C(C(=O)O)c3ccccc3)C2=O)ccc1O (stereo unspecified)	10	66*	-1	139	62*	25*
O=C(NCc1ccc(F)cc1)c1cc(C2CCCCN2S(=O)(=O)c2cccc3cccnc23)on1 (stereo unspecified)	-6	3	-3	96	/	/
Cc1ccc2c(c1)c1ccc3c(c1n2C)C(=O)C=CC3=O	3	51*	6	100	13	9.6*
COc1ccccc1CNc1nc(NC(C)C)nc2ccsc12	-13	0	2	85	/	/
CCc1nc(SCC(=O)Nc2cc(C)on2)c2c(C)c(C)sc2n1	1	0	0	106	/	/
COc1ccc(C(=O)NNC(=O)C(=O)/C=C(\O)c2ccc(C)cc2)cc1	-2	47*	-2	93	25	11*
CCCOC(=O)Cn1cnc2scc(-c3ccc(C)cc3)c2c1=O	4	0	-1	95	/	/
[O-][n+]1c2ccccc2[n+]([O-])c2cc(O)ccc21	-1	7	-53	94	/	/
Oc1c(Cl)cc(Cl)cc1/C=C/c1ccc2cccc(O)c2n1	1	41*	-1	144	56*	21*
SMILES	Exocytosis inh	rCAG RNA binder	PG9 binder	ABCB6 inh MLPCN	rCAG bind conf	dCAG dye counter
C[C@H](CO)N1C[C@H](C)[C@@H](CN(C)Cc2ccncc2)OCc2cnnn2CCCC1=O	5	1	1	117	/	/
O=C(Cc1ncc(C(F)(F)F)cc1Cl)NCc1ccco1	-2	-4	1	100	/	/
COC(=O)[C@]12C[C@H](CC(=O)NCCC(C)C)C(=O)N(Cc3cccc4ccccc34)C1=C[C@H](C(C)C)O[C@@H]2C1CC1	/	0	/	/	/	/
Cc1cc(C(=O)Nc2ccc(S(=O)(=O)Nc3onc(C)c3C)cc2)c(C)o1	-3	11	-3	99	/	/
CCCCC1=CC2=C(c3ccco3)C(=O)C(C)(OC(=O)c3ccc(OC)cc3)C(=O)C2=CN1CC1CC1 (stereo unspecified)	7	6	-1	102	/	/
S=c1[nH]nc(-c2ccco2)n1/N=C/C(Cl)=C/c1ccccc1	4	58*	2	99	52*	18*
C/C(=N\NC(=O)c1cc(O)ccc1O)c1cccc(NC(=O)c2ccc(Cl)cc2)c1	14	37*	-5	102	25	8.3*
Cc1ccc(-c2nn(-c3ccccc3)cc2C2CC(c3cccs3)=NN2C(=O)CCC(=O)O)cc1 (stereo unspecified)	0	15	2	92	/	/
CCc1nc(N)c(C#N)c(-c2ccncc2)c1C	1	1	1	104	/	/
Oc1ccc2ccccc2c1/C=C/c1ccc2c(Br)cc(Br)c(O)c2n1	5	48*	-2	114	50*	32*
Cc1ccc(-n2[nH]c(C)c(C=Nc3ccc(S(=O)(=O)Nc4nccs4)cc3)c2=O)cc1C	-1	56*	-2	108	75*	38*
Fc1cccc(Cn2ccc3ccc(-c4ccc5ccn(Cc6ccccc6)c5c4)cc32)c1	/	17	/	/	/	/
O=C(NC(C(=O)N/N=C/c1cc([N+](=O)[O-])ccc1O)c1n[nH]c(=O)c2ccccc12)c1ccccc1 (stereo unspecified)	10	84*	-3	94	66*	28*
O=C(Cc1nnc(NC(=O)c2ccccc2)s1)N/N=C\c1ccc(O)c(O)c1	15	18	-1	97	/	/
Brc1ccc(N/N=C(/N=Nc2nn[nH]n2)c2ccccc2)cc1	2	95*	-2	97	92*	67*
CC(Oc1ccc(S(=O)(=O)N2CCCC2)cc1[N+](=O)[O-])C(=O)N(C)c1ccccc1 (stereo unspecified)	6	-5	0	100	/	/
CCOC(=O)N1CCN(C(=O)CNC(=O)c2nn(-c3ccc(OC)c(Cl)c3)c(=O)c3ccccc23)CC1	7	39*	2	94	4	4
O=C(O)c1ccc(Cl)c(NC(=S)NC(=O)c2cccc(COc3ccccc3)c2)c1	3	10	1	99	/	/
O=[N+]([O-])c1ccc(Cl)c(S(=O)(=O)Nc2ccc(-c3ccc(N4CCCC4)nn3)cc2)c1	-1	47*	-1	92	39*	12*
CC(NCCCSc1ccccc1)C(O)c1ccc(O)cc1 (stereo unspecified)	2	0	2	106	/	/
O=C(O)C(c1ccccc1)N1C(=O)/C(=C\c2ccc(O)c(O)c2)SC1=S (stereo unspecified)	-8	42*	-8	108	53*	22*
CCOC(=O)c1c(NC(=O)CSc2nnc(N)s2)sc(C)c1-c1ccc(C)cc1	0	11	0	91	/	/
CC(C)c1ccc(C(=O)N2CCCCC2c2cc(C(=O)NCc3cccnc3)no2)cc1 (stereo unspecified)	-1	-2	1	97	/	/
COc1cc(/C=C2/SC(=NCc3ccccc3)N(Cc3ccccc3)C2=O)ccc1O	3	38*	3	132	42*	23*
